Only some compounds are listed: those with a hit (about 10% of all), similar ones and a draw of the others.
CtBP-E1A blk = CtBP/E1A binding inhibition | AlphaScreen GST-E1A/His-CtBP binding, 1536-well; active compounds read low | activity change, % (no concentration beside the values) | hit rate 0.49% among 340,000 | AID 651724; in the data active = activity change below about -65%; inconclusive = mostly about -30% to -63%; also: % is scaled to controls: 0 for no effect and ±100 for the full control effect
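GST-E1A and His-tagged CtBP (125 nM each as 5X stock) were preincubated with pin-transferred compound for 2 h at 37 °C in the dark, then glutathione donor and nickel acceptor beads were added for 1 h before AlphaScreen reading.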
BAZ2B block = BAZ2B (human) inhibition; Q9UIF8; AlphaScreen BAZ2B-H3K14Ac peptide displacement; Potency, µM (top dose mostly 114 µM), without a hit: at the highest dose activity change, negative = inhibition, hits mostly inhibitors; hit rate 4.4% among 360,000; AID 504333; also: potency is read from the fitted curve at half-maximal effect; % is scaled to controls: 0 for no effect and ±100 for the full control effect; nearly all actives have a fitted effect of over 60% in size
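Protein-peptide AlphaScreen: BAZ2B 50 nM, b-H3K14Ac 50 nM, 1x PBS pH 7.4 + 0.01% Tween-20. Preincubation 30 min RT; cpd 30 min RT (top 110 uM); beads 20 min RT, light-protected.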
JMJD2A Tudor = inhibitors of human JMJD2A Tudor domain; O75164; AlphaScreen JMJD2A-Tudor / H3K4me3 peptide binding; Potency, µM (titrated, usually from 114 µM), for the others: top-dose activity change, negative = inhibition, most hits filed as inhibitors; hit rate 4.4% among 390,000; AID 504339; also: potency is read from the fitted curve at half-maximal effect; % is scaled to controls: 0 for no effect and ±100 for the full control effect; nearly all actives have a fitted effect of over 50% in size
Six1-Eya2 inh = blocks human Six1 binding to Eya2 | hit rate 0.56% among 360,000 | AID 651725 | activity change, % (test concentration not listed) | AlphaScreen GST-Six1/His-Eya2 binding, biochemical; active compounds read low | Q15475+O00167; in the data active = activity change below about -65%; inconclusive = mostly about -30% to -63%; also: % is scaled to controls: 0 for no effect and ±100 for the full control effect
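Compounds are tested against tagged Six1 and Eya2 proteins bridged by glutathione donor and nickel acceptor beads; after a one-hour incubation at 37 °C without light, AlphaScreen emission is recorded.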
HP1b binding inh = HP1-beta chromodomain-methylated histone interaction inhibition. P83916. AlphaScreen HP1-beta / biotin-H3K9me3 peptide binding. Potency, µM (titrated, usually from 114 µM), for the others: top-dose activity change, negative = inhibition, actives largely listed as inhibitors. hit rate 0.56% among 390,000. AID 540317; also: potency is read from the fitted curve at half-maximal effect; nearly all actives have a fitted effect of over 70% in size
Target sequence (P83916 whole entry, looked up): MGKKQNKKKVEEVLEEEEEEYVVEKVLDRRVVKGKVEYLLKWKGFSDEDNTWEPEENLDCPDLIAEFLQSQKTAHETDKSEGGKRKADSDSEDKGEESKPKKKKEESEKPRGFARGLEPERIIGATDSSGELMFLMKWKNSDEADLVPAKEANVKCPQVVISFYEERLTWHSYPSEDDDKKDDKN
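AlphaScreen: HP1-beta (50 nM) preformed 30 min with biotin-H3(1-18)K9me3 peptide (50 nM) in PBS pH 7.4, 0.01% Tween-20. Compound added for 30 min at RT, then streptavidin donor/nickel chelate acceptor beads (10 ug/mL) for 30 min.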
G9a block = G9a (human) methyltransferase inhibition | Q96KQ7 | G9a H3K9 monomethylation, AlphaScreen, 2 h | Potency, µM (highest dose often 102 µM), for the others: at the top dose activity, negative = inhibition, actives largely listed as inhibitors | hit rate 8.8% among 350,000 | AID 504332; also: potency is read from the fitted curve at half-maximal effect; % is scaled to controls: 0 for no effect and ±100 for the full control effect; nearly all actives have a fitted effect of over 75% in size
Target sequence (Q96KQ7 913-1193 limits assumed): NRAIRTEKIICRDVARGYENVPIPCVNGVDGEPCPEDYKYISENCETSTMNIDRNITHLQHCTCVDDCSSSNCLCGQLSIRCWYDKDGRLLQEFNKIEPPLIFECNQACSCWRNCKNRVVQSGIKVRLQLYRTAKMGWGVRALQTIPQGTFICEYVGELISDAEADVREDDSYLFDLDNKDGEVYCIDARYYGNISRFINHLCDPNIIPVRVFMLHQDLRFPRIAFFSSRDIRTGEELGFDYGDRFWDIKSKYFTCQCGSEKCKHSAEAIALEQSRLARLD
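Chemiluminescent proximity detection of H3K9 monomethylation, read after 10 min bead incubation in the dark. Reaction: 20 nM G9a, 500 nM biotin-H3K9 peptide, 20 uM SAM cofactor, 2 h, room temperature, following 15 min enzyme-compound preincubation.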
* = called active by the depositor; ? = inconclusive; nt = not tested or not shown; ! = not confirmed by another sample; [ ] = another dose, or the depositor's remark. Unless noted, calls follow the shape of the dose curve; as a rule, active = well fitted inhibition curve with a large enough effect; inconclusive = small, poorly fitted or top-dose-only effect; inactive = no such curve, though single readings can be large or run the other way.

SMILES	CtBP-E1A blk	BAZ2B block	JMJD2A Tudor	Six1-Eya2 inh	HP1b binding inh	G9a block
O=S(=O)(Nc1cc(Sc2cccc3cccnc23)c(O)c2ccccc12)c1ccc(F)cc1	-92*	?	18µM*	-94*	18µM*	2µM*
CC(C)CCNC(=O)c1ccc2c(c1)NC(=O)C(CS(=O)(=O)Cc1ccc(F)cc1)N2 (configuration not stated)	nt	10%[57.1 µM]	-17%	nt	9%	?
CCc1cc(C(=O)Nc2cc(S(=O)(=O)N(CC)CC)ccc2N2CCN(C)CC2)sc1C	4	-10%	-20%	-9	49%	35µM*
CC(C)c1ccccc1NC(=O)COC(=O)c1c2c(nc3ccccc13)CCN(Cc1ccccc1)C2	nt	-10%	-28%	-15	9%	5%[59 µM]
FC(F)c1nc2ccccc2[nH]1	-25	40µM*	-8%	11	23%	nt
Cc1ccccc1OCC(=O)N/N=C/c1cccn1C	-7	45µM*	8%[11.4 µM]	-15	-18%	?
COc1ccc(NC(=O)Cn2nnc(C(=O)NCc3ccccc3Cl)c2N)cc1Cl	nt	6%[57.1 µM]	-6%	nt	12%	2%[59 µM]
COc1ccc(CCNC(=O)CCCCn2c(=O)c3ccccc3n(CC(=O)Nc3ccc(C)cc3C)c2=O)cc1OC	nt	-1%	-20%	nt	31%	8%[59 µM]
CCCSc1ncc(Cl)c(C(=O)NCc2ccc(OC)cc2)n1	nt	8%	15%	nt	50%	8%[59 µM]
Cc1ncc(CO)c2c1Oc1nc(-c3ccccc3)nc(SCC(=O)N3CCOCC3)c1C2	-22	-31%	-36%	-6	19%	32µM*
CSc1ccc(-c2nc3cccc(C)n3c2Nc2ccc3c(c2)OCO3)cc1	nt	nt	28µM*	nt	?	5.6µM*
CN1CCN(c2ncc3nc(-c4cc(F)cc(F)c4)c(=O)n(-c4ccccc4)c3n2)CC1	nt	nt	nt	nt	nt	-45%[12.7 µM]
Cc1sc(NC(=O)CCl)c(C(=O)c2ccccc2)c1C	-13	?	20µM*	-18	?	?
CSCC[C@@H](C(=O)NCc1cccs1)N1Cc2ccccc2C1=O	6	-9%	-23%	-2	8%	50µM*
COCc1cc(C)nc(OCC(=O)N/N=C/c2ccccc2O)c1C#N	-84*	79µM*	-15%	-91*	34%	47%
S=C(NCCc1c[nH]c2ccccc12)NC1CCCCC1	-6	?	35µM*	-6	?	22%[59 µM]
COc1ccc(CNC(=O)C2=C(C)C(=O)OC23CCCCC3)cc1	nt	-5%	-19%	nt	9%	11µM*
Cn1c(=O)c2c(nc(SCC(=O)Nc3ccc(F)cc3)n2Cc2ccccc2F)n(C)c1=O	nt	-11%	-4%	nt	20%	-35%[59 µM]
O=C(CN1C(=O)NC(c2ccccc2)(c2ccccc2)C1=O)Nc1ccc(N2CCOCC2)cc1	-13	nt	?	-19	?	nt
CC1=CC(=O)c2c(O)ccc(O)c2C1=O	nt	3.5µM*	nt	nt	nt	-189%[59 µM]
O=C(O)C(Cc1ccc(Cl)cc1)Sc1nc2ccccc2[nH]1 (configuration not stated)	-4	-1%	-2%	-6	-11%	50µM*
Cc1ccc2nc3sc(C(=O)N4CCCc5ccccc54)c(N)c3cc2c1	1	4%	-35%	-1	17%	3.2µM*
CCOc1ccc(N)cc1OC	0	?	?	-1	-18%	50µM*
COc1cccc(C2=CC(c3cccc(OC)c3OC)n3nnnc3N2)c1 (configuration not stated)	-1	-5%	-12%	-7	54%	10µM*
CCOC(=O)c1ccc2c(c1)C1C=CCC1C(C(=O)OCC)N2 (configuration not stated)	-6	45µM*	?	-19	-7%	11µM*
SMILES	CtBP-E1A blk	BAZ2B block	JMJD2A Tudor	Six1-Eya2 inh	HP1b binding inh	G9a block
Cc1ccc(C([O-])=C(C(=S)NCc2ccccc2)[n+]2cccc(CO)c2)cc1[N+](=O)[O-]	19	nt	?	2	-16%	nt
N#Cc1ccc(OCC(=O)NCCCn2ccnc2)cc1	?	nt	63µM*	?	9%[57 µM]	nt
Cc1c(C)n(Cc2ccc(F)cc2)c2ccc(C(=O)Nc3ccc(Cl)cc3)cc12	nt	3%	-14%	nt	41%	2%[59 µM]
CN1CCN(c2nc3c(S(=O)(=O)c4ccc(Br)cc4)nnn3c3ccsc23)CC1	nt	-21%	?	nt	16%	-31%[59 µM]
Cc1ccc2[nH]c(CSc3nnc(NC(=O)COc4ccccc4C)s3)cc(=O)c2c1	nt	12%	-3%	nt	13%[57 µM]	-10%[59 µM]
COc1ccc(NC(=O)CNc2ccccc2N2CCCC2=O)cc1S(=O)(=O)N1CCOCC1	7	7%	-4%	-5	17%	?
CCN(CC)c1ccc(NC(=O)c2ccco2)cc1	-5	-34%	?	-5	-1%	35µM*
O=C(Nc1cccc(-c2csc(Nc3ccccc3)n2)c1)c1cc([N+](=O)[O-])cc(C(F)(F)F)c1	11	-12%	-35%	1	16%	50µM*
COc1cccc(CN2CC34CCC(CC3S2(=O)=O)O4)c1 (configuration not stated)	nt	nt	-13%	nt	10%	nt
CC(NC(=O)Nc1cccc(F)c1)c1ccc2c(c1)OCO2 (configuration not stated)	-10	3%	-7%	9	44%	nt
CN1CCN(C(=O)/C(=C/c2cn(C)c3ccccc23)NC(=O)c2ccccc2)CC1	-5	-10%	-13%	-4	3%	nt
CCN(CC)c1ccc(NC(=O)C2CCCN(S(=O)(=O)c3cnc[nH]3)C2)c(C)c1 (configuration not stated)	-27	-5%	?	-2	-5%	35µM*
COc1ccc(C(NC(=O)CN2C(=O)NC3(CCc4ccccc43)C2=O)c2ccccc2)cc1 (configuration not stated)	nt	-27%	-11%	10	52%	-13%[12.7 µM]
Cc1cccc(NC(=O)N2CCC(CN3CCOCC3)CC2)c1C	nt	-1%	-12%	nt	37%	0%[59 µM]
COc1cccc(CN2CCNC(=O)C2CC(=O)NCc2cn3ccccc3n2)c1OC (configuration not stated)	9	-18%	-3%	-15	25%	?
Cc1ccccc1CSc1nccn1-c1ccccc1	-16	35µM*	?	-22	?	nt
Cc1cccc(OCc2n[nH]c(=S)o2)c1	-1	-39%	?	0	13%	10µM*
